# According to PubChem BioAssay:
# For some assays here: Results with a measured potency or affinity are listed apart. This is one part of the list. Calls of active or inactive are those of the source.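 Rule for the calls, unless noted: active = membrane potential signal rise above negative control mean plus 3 SD in both duplicates, also active in the earlier TRPC4 screen; inactive = the rest.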
# Assays:
# [1] = test system: TRPC4 beta (transient receptor potential cation channel C4), mouse; assay: TRPC4 cation channel opening, retest – cell-based, Fluo4 calcium, HEK293 TRPC4beta/mu-opioid, duplicates, 10 µM, confirmation (AID 2426;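 active = fluorescence ratio normalized to control raised more than 50% in primary screen plus both repeat runs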;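 for activation: percent rise of integrated ratio over buffer wells lacking compound which define 0%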); details: Fluo4 calcium fluorescence, at 10 µM; active compounds read high
# [2] = test system: transient receptor potential cation channel C4 beta (TRPC4), mouse; assay: TRPC4 cation channel opening, second retest – cell-based, second round, Fluo4, HEK293 TRPC4beta/mu-opioid, 1 µM, confirmation (AID 2461;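 active = primary screen active and over 50% activation in each of two duplicate runs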;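 for activation: 0% = wells without test compound as baseline of integrated fluorescence ratio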); details: Fluo4 calcium fluorescence, at 1 µM; active compounds read high
# [3] = test system: TRPC4 (transient receptor potential cation channel C4 beta), mouse; assay: potentiation of DAMGO EC20 TRPC4 response – cell-based, second round, Fluo-4, HEK293 TRPC4beta/mu-opioid, 1 µM, confirmation (AID 2554;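 active = primary screen hit whose fluorescence ratio, in both repeats, exceeds the weak agonist control mean by 3 SD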); details: DAMGO EC20, Fluo-4 calcium flux, at 1 µM; active compounds read high
# [4] = test system: TRPC4 beta (transient receptor potential cation channel C4), mouse; assay: potentiation of DAMGO EC20 TRPC4 response – cell-based, Fluo-4, HEK293 TRPC4beta/mu-opioid, confirmation (AID 2555;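 active = primary screen hit whose calcium fluorescence ratio, in both repeats, exceeds the weak agonist control mean by 3 SD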); details: DAMGO EC20, Fluo-4 calcium flux, at 10 µM; active compounds read high
# [5] = molecular target: Short transient receptor potential channel 4 (Mus musculus) (UniProt Q9QUQ5); assay: blockers of DAMGO-evoked TRPC4 calcium flux – cell-based, Fluo4, HEK293 TRPC4beta/mu-opioid, confirmation (AID 2636;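 active = calcium signal cut by more than 3 SD below the full-agonist control yet still positive, in both repeats and the earlier primary screen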); details: at 10 µM; active compounds read high
# [6] = molecular target: Short transient receptor potential channel 4 (Mus musculus) (UniProt Q9QUQ5); assay: blockers of DAMGO-evoked TRPC4 calcium flux – cell-based, second round, Fluo4, HEK293 TRPC4beta/mu-opioid, 1 µM, confirmation (AID 2637;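 active = calcium signal ratio cut to more than 3 SD under the fully stimulated control mean yet still positive, in both repeats and the primary screen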); details: at 1 µM; active compounds read high
# [7] = molecular target: Short transient receptor potential channel 4 (Mus musculus) (UniProt Q9QUQ5); assay: potentiation of DAMGO-evoked TRPC4 calcium signal – cell-based, HEK293 TRPC4/mu-opioid, Fluo-4 calcium, EC20 DAMGO, dose response (AID 434941;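 active = earlier screen potentiator hit that boosts the TRPC4 ion channel at some dose, with a dose response; inactive = no potentiation, no dose response, or not a prior hit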;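 note: calcium entry triggered by an EC20 dose of DAMGO at the co-expressed mu-opioid receptor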); details: HEK293 TRPC4/mu-opioid cells, Fluo-4 calcium fluorescence; series mostly up to 20 µM
# [8] = molecular target: Short transient receptor potential channel 4 (Mus musculus) (UniProt Q9QUQ5); assay: block of DAMGO-driven TRPC4 calcium entry – cell-based, HEK293 TRPC4/mu-opioid, Fluo-4 calcium, dose response (AID 434942;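 active = primary screen inhibitor hit that blocks the TRPC4 channel at some tested dose, yielding a dose curve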); details: HEK293 TRPC4/mu-opioid cells, DAMGO-evoked Fluo-4 calcium ratio; series mostly up to 20 µM
# [9] = molecular target: Short transient receptor potential channel 6 (Mus musculus) (UniProt Q61143); assay: TRPC6 blockade by TRPC4 inhibitor hits – cell-based, HEK293, membrane potential dye, duplicate, selectivity assay for TRPC4 inhibitor project, confirmation (AID 434948;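 active = active in primary screen and both duplicates, each dropping signal beyond three positive-control SD with fluorescence still positive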); details: HEK293 TRPC6, membrane potential dye fluorescence, at 10 µM; inhibition: active compounds read high, stimulated with maximal-effect acetylcholine unless noted; outcome: stimulated with maximal-effect acetylcholine unless noted
# [10] = molecular target: Short transient receptor potential channel 6 (Mus musculus) (UniProt Q61143); assay: TRPC6 opening by TRPC4 activator hits – cell-based, HEK293, membrane potential dye, duplicate, selectivity assay for TRPC4 activator project, confirmation (AID 434950); details: HEK293 TRPC6, membrane potential fluorescence, at 10 µM; activation: active compounds read high; outcome: activation;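 for activation: 0% = buffer only wells and 100% = acetylcholine maximal-effect wells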
# [11] = molecular target: Short transient receptor potential channel 6 (Mus musculus) (UniProt Q61143); assay: positive modulators of mouse TRPC6 channel – HEK293 cells, membrane potential dye, duplicate, selectivity assay for TRPC4 potentiator project, confirmation (AID 434952;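 active = compound raising the membrane signal above positive-control mean plus 3 SD in both repeats, and a primary screen hit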); details: HEK293 TRPC6, membrane potential dye fluorescence, at 10 µM; maximal acetylcholine added after compound unless noted
# [12] = molecular target: Short transient receptor potential channel 4 (Mus musculus) (UniProt Q9QUQ5); assay: calcium flux activators in TRPC4/5HT1a cells, counter-screen for TRPC4 activator project, cell-based, second counter screen, HEK293 TRPC4/5HT1a, Fluo-4 (AID 434977;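 active = calcium signal rise above buffer-control mean plus 5 SD in both duplicates, and also a hit in the primary screen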;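 for activation: plate controls were assay buffer for no effect and maximal serotonin response for full effect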); details: Fluo-4 calcium flux, at 10 µM; active compounds read high
# [13] = serotonin-gated TRPC4 signal block – cell-based, second counter screen, HEK293 TRPC4/5HT1a, Fluo-4, counter-screen for TRPC4 inhibitor project, confirmation (AID 434978;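 active = primary screen active whose calcium signal fell more than 3 SD beyond the full-serotonin control mean in both duplicate plates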;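 note: serotonin given first at submaximal then at maximal dose after compound preincubation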); details: Fluo-4 calcium flux, at 10 µM; inhibition: active compounds read high, serotonin added to trigger calcium flux unless noted; outcome: serotonin added to trigger calcium flux unless noted
# [14] = test system: TRPC4 (mouse), co-expressed with 5HT1a in HEK293; assay: enhancement of serotonin-evoked TRPC4 response – cell-based, second counter screen, HEK293 TRPC4/5HT1a, Fluo-4, counter-screen for TRPC4 potentiator project, confirmation (AID 434979;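 active = signal rise over 3 SD above mean of control wells given weak agonist, in both repeats and first screen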); details: Fluo-4 calcium flux, at 10 µM; outcome: serotonin added at its EC20 dose unless noted; potentiation: active compounds read high, serotonin added at its EC20 dose unless noted
# [15] = nonspecific calcium rise without TRPC4 – cell-based, HEK293 mu-opioid receptor line, counter-screen for TRPC4 activator project, confirmation (AID 449723;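 active = hit in primary screen, with calcium signal over 5 SD above buffer well mean in both duplicates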;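 note: counter screen cells carry the mu-opioid receptor alone and lack TRPC4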); details: HEK293 mu-opioid cells, Fluo-4 calcium fluorescence, at 10 µM; active compounds read high
# [16] = nonspecific potentiation of DAMGO calcium response – cell-based, HEK293 mu-opioid receptor line, counter-screen for TRPC4 allosteric potentiator project, confirmation (AID 449724;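 active = calcium signal rise more than 3 SD above the low-dose agonist control mean, in both duplicate plates and the primary screen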); details: HEK293 mu-opioid receptor cells, Fluo-4 calcium flux, at 10 µM; compound added before EC20 DAMGO stimulus unless noted
# [17] = molecular target: Short transient receptor potential channel 6 (Mus musculus) (UniProt Q61143); assay: blockers of TRPC6 cation channel activity – HEK293 cells, membrane potential dye, duplicate, confirmation (AID 488960;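 active = fluorescence ratio falls more than 5 SD below the full-stimulation control mean, in both duplicate runs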;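 note: integrated fluorescence ratio of peak minus minimum over baseline after agonist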); details: ACh-evoked depolarization, at 10 µM; active compounds read high
# Chain of Short transient receptor potential channel 6 (Mus musculus) (Q61143 whole entry, looked up): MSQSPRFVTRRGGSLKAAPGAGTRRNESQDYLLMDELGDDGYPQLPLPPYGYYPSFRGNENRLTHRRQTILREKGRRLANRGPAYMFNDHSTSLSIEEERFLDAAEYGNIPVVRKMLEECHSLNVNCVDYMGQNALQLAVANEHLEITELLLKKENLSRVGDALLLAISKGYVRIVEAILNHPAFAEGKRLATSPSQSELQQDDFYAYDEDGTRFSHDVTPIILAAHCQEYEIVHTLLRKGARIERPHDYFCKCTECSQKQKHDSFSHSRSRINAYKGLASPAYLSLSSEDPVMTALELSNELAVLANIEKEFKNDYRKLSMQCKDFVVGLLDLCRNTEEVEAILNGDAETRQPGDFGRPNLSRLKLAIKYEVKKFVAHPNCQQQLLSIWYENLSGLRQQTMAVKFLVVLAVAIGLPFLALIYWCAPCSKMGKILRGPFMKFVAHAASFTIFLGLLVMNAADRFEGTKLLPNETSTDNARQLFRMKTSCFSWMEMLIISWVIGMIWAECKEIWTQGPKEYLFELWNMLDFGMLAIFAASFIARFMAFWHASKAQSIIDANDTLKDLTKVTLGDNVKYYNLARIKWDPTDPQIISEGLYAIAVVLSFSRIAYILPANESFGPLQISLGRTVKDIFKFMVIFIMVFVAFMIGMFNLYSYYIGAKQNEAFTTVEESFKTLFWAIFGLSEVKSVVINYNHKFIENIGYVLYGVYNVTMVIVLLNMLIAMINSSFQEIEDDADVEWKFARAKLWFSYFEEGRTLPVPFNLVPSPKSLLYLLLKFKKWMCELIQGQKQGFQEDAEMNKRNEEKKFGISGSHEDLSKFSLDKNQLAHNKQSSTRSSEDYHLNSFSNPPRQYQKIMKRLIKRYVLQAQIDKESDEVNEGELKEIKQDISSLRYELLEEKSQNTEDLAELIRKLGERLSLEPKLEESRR
# Chain of Short transient receptor potential channel 4 (Mus musculus) (Q9QUQ5 whole entry, looked up): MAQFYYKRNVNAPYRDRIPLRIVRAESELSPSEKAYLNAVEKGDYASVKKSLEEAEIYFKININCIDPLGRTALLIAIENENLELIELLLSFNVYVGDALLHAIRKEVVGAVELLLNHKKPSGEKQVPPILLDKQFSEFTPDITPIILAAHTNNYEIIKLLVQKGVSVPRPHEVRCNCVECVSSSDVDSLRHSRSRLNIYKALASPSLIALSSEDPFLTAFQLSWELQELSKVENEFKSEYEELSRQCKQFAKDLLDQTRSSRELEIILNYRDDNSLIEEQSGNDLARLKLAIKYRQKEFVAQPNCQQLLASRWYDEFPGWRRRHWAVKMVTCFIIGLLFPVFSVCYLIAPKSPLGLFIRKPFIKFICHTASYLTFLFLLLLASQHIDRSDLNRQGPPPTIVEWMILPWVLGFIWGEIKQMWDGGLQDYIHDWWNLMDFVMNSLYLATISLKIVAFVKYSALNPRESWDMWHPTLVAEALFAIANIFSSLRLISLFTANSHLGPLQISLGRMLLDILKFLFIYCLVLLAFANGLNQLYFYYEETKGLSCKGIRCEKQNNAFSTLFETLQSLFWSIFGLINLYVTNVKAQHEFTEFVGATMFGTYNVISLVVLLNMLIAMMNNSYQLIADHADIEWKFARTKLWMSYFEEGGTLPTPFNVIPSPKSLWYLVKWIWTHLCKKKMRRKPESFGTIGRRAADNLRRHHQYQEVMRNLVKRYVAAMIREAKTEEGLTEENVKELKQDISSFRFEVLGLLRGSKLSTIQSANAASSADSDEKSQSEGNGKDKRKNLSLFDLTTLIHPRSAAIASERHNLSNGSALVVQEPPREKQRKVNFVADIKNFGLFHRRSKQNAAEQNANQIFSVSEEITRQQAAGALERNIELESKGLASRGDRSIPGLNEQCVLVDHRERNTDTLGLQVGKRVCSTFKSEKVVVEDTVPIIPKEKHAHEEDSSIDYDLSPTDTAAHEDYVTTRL
smiles,measurement,setting,value
CN(C)C1(CNC(=O)c2ccc(Cl)c(S(=O)(=O)NCc3ccco3)c2)CCCCC1,outcome,[1],inactive
same,activation,[2],71% (active)
same,outcome,[3],inactive
same,outcome,[4],inactive
same,outcome,[5],inactive
same,outcome,[6],inactive
same,outcome,[7],inactive
same,outcome,[8],inactive
same,outcome,[9],inactive
same,activation,[10],36% (active)
same,outcome,[11],inactive
same,outcome,[12],inactive
same,outcome,[13],inactive
same,outcome,[14],inactive
same,outcome,[15],inactive
same,outcome,[16],inactive
CC1=CC(=Cc2sc3ccccc3[n+]2C)C=C(C)O1,inhibition,[17],73% (active)
CC[C@@H](CO)NC(=O)[C@@H]1C=C2c3cccc4c3c(cn4C)C[C@H]2N(C)C1,activation,[1],107% (active)
same,activation,[2],57% (active)
same,outcome,[3],inactive
same,outcome,[4],inactive
same,outcome,[5],inactive
same,outcome,[6],inactive
same,outcome,[7],inactive
same,outcome,[8],inactive
same,outcome,[9],inactive [setting not given]
same,outcome,[10],inactive
same,outcome,[11],inactive [setting not given]
same,activation,[12],147% (active)
same,outcome,[13],inactive [setting not given]
same,outcome,[14],inactive [setting not given]
same,outcome,[15],inactive
same,outcome,[16],inactive [setting not given]
Nc1cc(N2CCNCC2)ccc1[N+](=O)[O-],activation,[1],199% (active)
same,activation,[2],84% (active)
same,outcome,[3],inactive
same,outcome,[4],inactive
same,outcome,[5],inactive
same,outcome,[6],inactive
same,outcome,[8],inactive
same,outcome,[9],inactive
same,outcome,[10],inactive
same,outcome,[11],inactive
same,activation,[12],10.7% (active)
same,outcome,[13],inactive
same,potentiation,[14],38.4% (active)
same,outcome,[15],inactive
same,outcome,[16],inactive
Fc1cccc(C2NCCc3[nH]cnc32)c1 (stereo not given),activation,[1],201% (active)
same,outcome,[2],inactive
same,outcome,[3],inactive
same,outcome,[4],inactive
same,outcome,[5],inactive
same,outcome,[6],inactive
same,outcome,[7],inactive
same,outcome,[8],inactive
same,outcome,[9],inactive
same,outcome,[10],inactive
same,outcome,[11],inactive
same,activation,[12],53.4% (active)
same,outcome,[13],inactive
same,outcome,[14],inactive
same,outcome,[15],inactive
same,outcome,[16],inactive
CN1CCN(c2cc(N3CCNCC3)ccc2[N+](=O)[O-])CC1,inhibition,[17],72.5% (active)
